36 compounds from PubChem BioAssay can be followed below.

For this assay, the target named is Follistatin-related protein 3 (Homo sapiens) (UniProt O95633). The experiment in a line: compounds binding follistatin-related protein 3 – biochemical, small-molecule microarray, 635 nm fluorescence, primary screen (AID 1105).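 Note: score merges emission near 667 nm and signal to noise per printed spot across three slides.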 The note with it: FSTL3 binding, higher = more signal.
Chain of Follistatin-related protein 3 (Homo sapiens) (O95633 whole entry, looked up): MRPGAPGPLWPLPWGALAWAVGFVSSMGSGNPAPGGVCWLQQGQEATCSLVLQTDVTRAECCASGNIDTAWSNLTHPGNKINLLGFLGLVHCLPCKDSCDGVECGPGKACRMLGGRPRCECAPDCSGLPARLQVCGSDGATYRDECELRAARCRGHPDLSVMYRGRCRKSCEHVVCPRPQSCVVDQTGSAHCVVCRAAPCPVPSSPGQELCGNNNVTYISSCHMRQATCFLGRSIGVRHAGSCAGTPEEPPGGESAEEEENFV
On to `CC(C)(C)N1CC=CC23O[C@@H]4/C=C\CCCOC(=O)C4[C@H]2C(=O)N(CCCO)[C@@H]3C1=O` (stereo partly specified), for which the composite z-score is -0.996.
Consider `Cc1ccc(S[C@]2(C(=O)NCCCN(C)C)CC(=O)N(C3Cc4ccccc4C3)[C@@H]2c2ccc(CO)cc2I)cc1`, for which the composite z-score is -0.335.
As for `CCOc1cc(C(O)C2C=CC3C(=O)N(c4ccccc4)C(=O)C3N2Nc2ccccc2F)ccc1O` (stereo unspecified), the composite z-score was -0.271.
On to `Cc1ccc(F)cc1S(=O)(=O)N[C@H]1CCN(Cc2ccc(OC(C)C)cc2)C1`, for which the composite z-score is 0.195.
Under `COC(=O)C(CC#Cc1ccc2c(c1)[C@]1(C(=O)N2)[C@H](c2ccc(OCCO)cc2)N2[C@H](c3ccccc3)[C@H](c3ccccc3)OC(=O)[C@H]2[C@@H]1C(=O)N1CCCCCCC1)C(=O)OC` stands 1.63; under `[N-]=[N+]=Nc1ccccc1C[C@]1(C(=O)N2CCOCC2)N=C(c2ccc(OCCCO)cc2)O[C@H]1c1ccccc1N=[N+]=[N-]`, 1.47; under `O=C(NC1CC1)[C@@H]1c2ccccc2C(=O)N(Cc2ccc(OC(F)(F)F)cc2)[C@H]1c1ccc(CO)cc1`, 0.301.
`CN(C)CCCC[C@@H]1NC(=O)[C@H]2C[C@@H](C(=O)O)[C@@H](c3ccc(O)cc3)N2C1=O` had a composite z-score of 1.53.
In the case of `CO[C@H]1O[C@H](CO)[C@@H](OC(=O)Nc2ccccc2)[C@H](OC(=O)Nc2ccccc2)[C@H]1OC(=O)Nc1ccccc1`, the composite z-score is 0.41.
Under `[N-]=[N+]=NCc1ccccc1[C@@H]1OC(c2ccc(OCCCO)cc2)=N[C@]1(Cc1ccccc1N=[N+]=[N-])C(=O)O` stands 1.03; under `CC(C)=CCCC(C)=CC(O)C1C=CC2C(=O)NC(=O)C2N1Nc1ccc(Cl)cc1Cl` (stereo unspecified), 1.1.
`CC(C)C(=C=CC[C@H](O)c1ccccc1OCCO)C[C@H](O)c1cc(Cl)cc(Cl)c1O` registered a composite z-score of 0.588.
The compound `COc1ccc(C(=O)Nc2ccc3c(c2)[C@@]2(O[C@H](CCO)[C@@H]([Si](C)(C)c4ccc(OC)cc4)[C@@H]2C)C(=O)N3Cc2ccccc2)cc1` yielded a composite z-score of 0.527.
On to `CC(C)(C)OC(=O)CC[C@@]1(C(=O)NCCN2CCOCC2)N=C(c2ccc(OCCCO)cc2)O[C@@H]1c1ccccc1CN=[N+]=[N-]`, for which the composite z-score is -0.205.
Take `CC(C)C(CO)N1C(=O)[C@@H]2C3C(=O)OCCC/C=C\[C@H]3OC23C=CCN(Cc2ccccc2)C(=O)[C@@H]13` (stereo partly specified): the composite z-score is -0.794.
For `COC(=O)C(CC#Cc1ccc2c(c1)[C@]1(C(=O)N2)[C@H](C(=O)N2CCc3cc(OC)c(OC)cc3C2)[C@H]2C(=O)O[C@H](c3ccccc3)[C@H](c3ccccc3)N2[C@@H]1c1ccccc1OCCO)C(=O)OC` the value was 1.28; for `CC(C)=CCCC=C(C)C(O)C1C=CC2C(=O)N(c3ccccc3)C(=O)C2N1Nc1ccc(C#N)cc1` (stereo unspecified), 1.29; for `C=CCC(OC(C)=O)[C@@H]1[C@@H](N(Cc2cccc3ccccc23)C(=O)Cc2ccc(OC)cc2)c2cc(OCCCO)ccc2N1C(=O)Cc1ccc2ccccc2c1` (stereo partly specified), 0.404.
`CN1C(=O)C2C=CC(C(O)c3ccc(-c4ccccc4)s3)N(NC(=O)OC(C)(C)C)C2C1=O` (stereo unspecified): the composite z-score worked out at 1.02.
In turn, `COC(=O)[C@@]1(Cc2ccccc2)N=C(c2ccc(OCCCO)cc2)O[C@H]1c1ccccc1CN=[N+]=[N-]` registered a composite z-score of 0.323.
In turn, `COc1ccc([Si](C)(C)[C@H]2[C@H](CC(=O)N3Cc4ccccc4C[C@H]3CO)O[C@@]3(C(=O)N(C)c4ccccc43)[C@@H]2C)cc1` came in with a composite z-score of 1.4.
Regarding `C=CCC(OC(C)=O)[C@@H]1[C@@H](N(Cc2cc3ccccc3o2)C(=O)c2cccc3ccccc23)c2cc(OCCCO)ccc2N1C(=O)c1ccc2ccccc2n1` (stereo partly specified), the composite z-score was -0.0659.
As for `CCOC(=O)C[C@H]1[C@H](OC(=O)c2ccccc2-c2ccccc2)[C@@H](NC(=O)C2CCCCC2)c2cc(OCCCO)ccc2N1C(=O)c1ccc2ccccc2n1`, the composite z-score turned out to be 0.845.
`O=C1C2C=CC(C(O)C3CCCCC3)N(n3cnnc3)C2C(=O)N1Cc1ccccc1` (stereo unspecified) showed a composite z-score of 1.21.
Compound `C=CCOC(=O)[C@@H]1[C@H]2C(=O)O[C@H](c3ccccc3)[C@H](c3ccccc3)N2[C@H](c2ccc(OCCOC(=O)[C@H]3C[C@H]4C(=O)N[C@@H](CCCCN(C)C)C(=O)N4[C@H]3c3ccc(O)cc3)cc2)[C@@]12C(=O)Nc1ccc(I)cc12` returned a composite z-score of 1.42.
Compound `O=C1C[C@]2(c3ccc([N+](=O)[O-])cc3)C(=O)N(C3CC3)c3cc(CO)ccc3[C@H]2N1C1CCCCC1` showed a composite z-score of -0.184.
For `CN(C)CCCNC(=O)[C@@]1(Cc2ccccc2I)c2ccccc2C(=O)N(C2CCCCC2)[C@H]1c1ccc(CO)cc1` the value was 0.383; for `C=CCC(OC(C)=O)[C@@H]1[C@@H](N(Cc2cccc3ccccc23)C(=O)c2ccc(-c3ccccc3)cc2)c2cc(OCCCO)ccc2N1C(=O)Cc1ccc2ccccc2c1` (stereo partly specified), 0.228.
For the compound `COc1cc(C(O)C2C=CC3C(=O)N(c4ccccc4)C(=O)C3N2Nc2ccccc2F)cc(OC)c1OC` (stereo unspecified), the composite z-score turned out to be 0.479.
For the compound `C=CCN1C(=O)[C@@]2(O[C@@H](CCn3cc([C@H](O)c4ccccc4)nn3)[C@H]([Si](C)(C)c3ccc(OC)cc3)[C@H]2C)c2cc(N3C(=O)c4cccc5cccc3c45)ccc21`, the composite z-score is -1.06.
`COC(=O)[C@H](Cc1ccc(O)cc1)N[C@@H](/C=C/C1CC1)[C@H](O)Cc1ccccc1` showed a composite z-score of -0.119.
Consider `COc1ccc([Si](C)(C)[C@@H]2[C@@H](CC(=O)N3CCC[C@H]3CO)O[C@]3(C(=O)N(Cc4cccc(N5CCCCC5=O)c4)c4ccccc43)[C@H]2C)cc1`, for which the composite z-score came to 0.747.
Under `O=C1C[C@@](C(=O)O)(c2ccc([N+](=O)[O-])cc2)[C@@H](c2ccc(CO)cc2)N1C1CCCCC1` stands 1.1; under `CCOC(=O)c1cn(C[C@H](Cc2ccccc2)NC(=O)N[C@H](CO)CCc2oc(C(C)=O)c(C(=O)OC)c2C(=O)OC)nn1`, 1.49; under `NCCCCCCNC(=O)[C@@H]1C[C@@H]2C(=O)N3CCC[C@H]3C(=O)N2[C@@H]1c1cccc(OCCO)c1`, 1.04.
As to `COCCOC(=O)N1C(=O)[C@@]2(c3cc(C#CCCO)ccc31)[C@H](C(N)=O)[C@H]1C(=O)O[C@H](c3ccccc3)[C@H](c3ccccc3)N1[C@@H]2c1ccccc1OCCO`, the composite z-score was 0.911.
